{"source": "PubChem BioAssay", "key": {"[1]": {"assay": "stimulators of nuclear beta-catenin in C2C12, primary screen, imaging, WNT3A-conditioned medium, mouse C2C12, NPC library (AID 1117326; in the data active = nuclear beta-catenin stimulation mostly above about 4.2%, no sharp cut-off; inactive = mostly below about 10%; note: reference of the scale not given here)", "details": "stronger effect = higher value"}, "[2]": {"assay": "stimulators of insulin release from INS-1E, primary screen, cell-based, 5 mM glucose, NPC library (AID 1117329;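 active = compound raises insulin release from rat beta cells at 5 mM glucose, no numeric limit stated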; note: reference of the scale not given here)", "details": "rat INS-1E insulin secretion, at 10 µM, stronger effect = higher value"}, "[3]": {"assay": "growth inhibition of GSK3B-pretreated HCT116 cells – cell-based, CellTiter-Glo, 0.2 to 20 µM (AID 1117336;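 active = compounds lowering colon cancer cell viability after pretreatment blocking the GSK3B kinase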)", "details": "HCT116 viability after GSK3B inhibitor, at 20 µM, stronger effect = higher value"}, "[4]": {"assay": "inhibition of endothelial tube formation, primary screen, imaging, VEGF stimulated, CD31 staining, tube area, NPC library (AID 1117340;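 active = compound that reduces growth-factor-driven endothelial tube area in a mixed cell culture, no cutoff stated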)", "details": "VEGF-stimulated ADSC/ECFC co-culture, at 10 µM, stronger effect = higher value"}, "[5]": {"assay": "glucagon-like peptide 1 release enhancers, primary assay, NCI-H716 cell line, NPC library (AID 1117341;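 active = compound raises GLP1 secretion from the human gut endocrine cells, with no numeric limit stated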; note: reference of the scale not given here)", "details": "NCI-H716 cells, at 10 µM, stronger effect = higher value"}, "[6]": {"assay": "HCT116 colon cancer cell growth inhibition, primary screen, CellTiter-Glo luminescence, NPC library (AID 1117342;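 active = compounds that lower survival of HCT116 colon cancer cells in the luminescence readout, no numeric limit stated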)", "details": "at 20 µM (top of the series)"}, "[7]": {"assay": "CellTiter-Glo luminescent readout of SW480 viability loss, NPC library primary (AID 1117343;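 active = compounds that lower viability of the colon cancer cells in the luminescence readout, with no numeric limit stated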)", "details": "CellTiter-Glo luminescence; at 20 µM (top of the series) unless noted"}, "[8]": {"assay": "decreased DLD-1 cellular survival, CellTiter-Glo luminescent readout, NPC compound collection, primary HTS (AID 1117346;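 active = compounds that lower survival of DLD-1 colon cancer cells in the luminescence readout, no cutoff given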)", "details": "DLD-1 viability, CellTiter-Glo luminescence; at 20 µM (top of the series)"}, "[9]": {"assay": "growth inhibition of DIPG glioma cells, dose response, cell-based, SU-DIPG-IV, MIPE4.0, CellTiter-Glo, qHTS (AID 1347063);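 note: compound exposure lasted 48 hours before the viability readout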", "details": "SU-DIPG-IV viability, CellTiter-Glo ATP luminescence"}, "[10]": {"assay": "SU-DIPG-VI glioma cell viability, MIPE4.0 library, CellTiter-Glo luminescence, qHTS (AID 1347066);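 note: cells exposed to compound for 48 hours before readout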", "details": "CellTiter-Glo ATP luminescence"}, "[11]": {"assay": "JHH-DIPG-1 glioma cell viability, MIPE5.0 library, CellTiter-Glo luminescence, qHTS (AID 1347067; cut-off not given, nearly all actives have AC50 up to about 26 µM;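 note: cells exposed to compound for 48 hours before readout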)", "details": "JHH-DIPG-1 glioma viability, CellTiter-Glo ATP luminescence"}, "[12]": {"assay": "SU-DIPG-XXV glioma cell viability, MIPE5.0 library, qHTS (AID 1347068; cut-off not given, nearly all actives have IC50 up to about 30 µM;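 for IC50: cells exposed to compound for 48 hours before viability readout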)"}, "[13]": {"assay": "sensitizers of A549 cells to miR-34 induction, primary screen, imaging, A549 dox-inducible miR-34, nuclei and caspase counts (AID 1347080;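 active = compounds whose cell count with miR-34 switched on is under 0.7 times the count with it off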)", "details": "A549 miR-34 inducible, Hoechst nuclei count, 48 h"}, "[14]": {"assay": "survival rescue of mitochondrial mutant cells in low glucose, primary screen, MELAS cybrids, Rieske KO mouse fibroblasts, CellTiter-Glo (AID 1508586;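 active = mean z-score across replicates of 1.96 or higher in either the MELAS or the Rieske mutant cell line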;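 note: z relative to plate mean and SD of compound and empty wells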)"}, "[15]": {"assay": "viability rescue of complex I mutant cybrids, primary screen, cell-based, galactose medium, ATP luminescence (AID 1645843;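 active = z-score of at least 1.8 in each of two replicates, scored against plate mean and spread of sample wells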;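 note: positive z means more ATP and so rescue of galactose-driven cybrid death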)", "details": "complex I mutant cybrid cells, 72 h, stronger effect = higher value"}, "[16]": {"assay": "growth inhibition of DIPG glioma cells, dose response, cell-based, JHH-DIPG-1, MIPE4.0, CellTiter-Glo, qHTS (AID 1347062; cut-off not given, nearly all actives have AC50 up to about 27 µM)", "details": "JHH-DIPG-1 viability, CellTiter-Glo ATP luminescence"}, "[17]": {"assay": "liver-stage malaria parasite growth inhibition, primary screen, cell-based, HepG2, luciferase luminescence, HepG2 viability (AID 624349; in the data active = parasite load remaining mostly below about 12%, no sharp cut-off; inactive = mostly above about 10%;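 note: 100% = mean of DMSO negative control wells on the same plate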)", "details": "P. berghei liver stage in HepG2, luciferase luminescence, concentration not given here; parasite load remaining: stronger effect = lower value; viability: measured here: HepG2 viability without parasites"}, "[18]": {"assay": "viability loss in pontine glioma line – cell-based, SU-DIPG-XXV, MIPE5.0, CellTiter-Glo, qHTS, dose response (AID 1347065; cut-off not given, nearly all actives have AC50 up to about 26 µM;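 note: cells exposed to compound for 48 hours before ATP readout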)", "details": "CellTiter-Glo ATP luminescence"}, "[19]": {"details": "stronger effect = lower value, cell number ratio, induced over uninduced"}, "[20]": {"details": "measured here: relative caspase fold change +Dox/-Dox"}, "[21]": {"details": "measured here: total cells with miR-34 induction, stronger effect = lower value"}, "[22]": {"details": "measured here: total cells without miR-34 induction"}, "[23]": {"details": "MELAS cybrid survival, CellTiter-Glo 48 h, stronger effect = higher value"}, "[24]": {"details": "Rieske KO mouse fibroblast survival, CellTiter-Glo 72 h"}}, "note": "Several values for one entry are separate records, joined by “and”; a condition that tells them apart may be missing. Equal values may be shown once. Results filed as inconclusive are left out. Activity calls are given as the source filed them. Unless noted, no cut-off is given here; in the data, nearly all actives have AC50 up to about 30 µM."}
{"compound": "CCCCc1oc2ccc(NS(C)(=O)=O)cc2c1C(=O)c1ccc(OCCCN(CCCC)CCCC)cc1", "values": [{"measurement": "nuclear beta-catenin stimulation", "setting": "[1]; at 10 µM", "value": "-3.1% (inactive)"}, {"measurement": "nuclear beta-catenin stimulation", "setting": "[1]; stimulation, at 2 µM", "value": 2, "unit": "%"}, {"measurement": "insulin secretion stimulation", "setting": "[2]", "value": "2.1% (inactive)"}, {"measurement": "viability decrease", "setting": "[3]", "value": "99.1% (active)"}, {"measurement": "tube area decrease", "setting": "[4]", "value": "109% (active)"}, {"measurement": "GLP1 secretion stimulation", "setting": "[5]", "value": "-5.9% (inactive)"}, {"measurement": "inhibition of viability", "setting": "[6]", "value": "99.3% (active)"}, {"measurement": "viability decrease (inhibition)", "setting": "[7]", "value": "102% (active)"}, {"measurement": "viability decrease (inhibition)", "setting": "[8]", "value": "101% (active)"}, {"measurement": "AC50", "setting": "[9]", "value": "7.43 µM (active)"}, {"measurement": "AC50", "setting": "[10]", "value": "13.2 µM (active)"}, {"measurement": "AC50", "setting": "[11]", "value": "10.5 µM (active)"}, {"measurement": "IC50", "setting": "[12]", "value": "10.5 µM (active)"}, {"measurement": "fold change", "setting": "[13]; [19]", "value": "1.3 (inactive) and 0.866 (inactive)"}, {"measurement": "fold change", "setting": "[13]; [20]", "value": "0.545 and 1.08"}, {"measurement": "cell count", "setting": "[13]; [21]", "value": "1680 and 3440"}, {"measurement": "cell count", "setting": "[13]; [22]", "value": "1290 and 3970"}, {"measurement": "z-score", "setting": "[14]; [23]", "value": "-1.62 and -0.663 (inactive)"}, {"measurement": "z-score", "setting": "[14]; [24]", "value": "1.98 and -1.01"}, {"measurement": "z-score", "setting": "[15]", "value": "-2.66 (inactive)"}]}
{"compound": "COc1ccc(-c2ccc3cc(C(=O)O)ccc3c2)cc1C12CC3CC(CC(C3)C1)C2", "values": [{"measurement": "nuclear beta-catenin stimulation", "setting": "[1]; at 10 µM", "value": "21.9% (inactive)"}, {"measurement": "nuclear beta-catenin stimulation", "setting": "[1]; stimulation, at 2 µM", "value": 32.2, "unit": "%"}, {"measurement": "insulin secretion stimulation", "setting": "[2]", "value": "0.9% (inactive)"}, {"measurement": "viability decrease", "setting": "[3]", "value": "118% (active)"}, {"measurement": "tube area decrease", "setting": "[4]", "value": "99.5% (active)"}, {"measurement": "GLP1 secretion stimulation", "setting": "[5]", "value": "-2.3% (inactive)"}, {"measurement": "inhibition of viability", "setting": "[6]", "value": "123% (active)"}, {"measurement": "viability decrease (inhibition)", "setting": "[7]", "value": "159% (active)"}, {"measurement": "viability decrease (inhibition)", "setting": "[8]", "value": "102% (active)"}, {"measurement": "outcome", "setting": "[16]", "value": "inactive"}, {"measurement": "outcome", "setting": "[9]", "value": "inactive"}, {"measurement": "outcome", "setting": "[10]", "value": "inactive"}, {"measurement": "outcome", "setting": "[12]", "value": "inactive"}, {"measurement": "fold change", "setting": "[13]; [19]", "value": "1.08 (inactive) and 1.16 (inactive)"}, {"measurement": "fold change", "setting": "[13]; [20]", "value": "0.775 and 0.908"}, {"measurement": "cell count", "setting": "[13]; [21]", "value": "1330 and 1240"}, {"measurement": "cell count", "setting": "[13]; [22]", "value": "1230 and 1070"}, {"measurement": "z-score", "setting": "[14]; [23]", "value": "-0.222 (inactive) and -1.26 (inactive)"}, {"measurement": "z-score", "setting": "[14]; [24]", "value": "0.947 and 0.282"}]}
{"compound": "CC(=O)N[C@H]1[C@H]([C@H](O)[C@H](O)CO)OC(C(=O)O)=C[C@@H]1N=C(N)N", "values": [{"measurement": "nuclear beta-catenin stimulation", "setting": "[1]; at 10 µM", "value": "0.9% (inactive)"}, {"measurement": "nuclear beta-catenin stimulation", "setting": "[1]; stimulation, at 2 µM", "value": 0.5, "unit": "%"}, {"measurement": "insulin secretion stimulation", "setting": "[2]", "value": "-2.6% (inactive)"}, {"measurement": "viability decrease", "setting": "[3]", "value": "-14.4% (inactive)"}, {"measurement": "tube area decrease", "setting": "[4]", "value": "7.8% (inactive)"}, {"measurement": "GLP1 secretion stimulation", "setting": "[5]", "value": "-2.9% (inactive)"}, {"measurement": "inhibition of viability", "setting": "[6]", "value": "-2.4% (inactive)"}, {"measurement": "viability decrease (inhibition)", "setting": "[7]", "value": "19.9% (inactive)"}, {"measurement": "viability decrease (inhibition)", "setting": "[8]", "value": "2.95% (inactive)"}, {"measurement": "outcome", "setting": "[16]", "value": "inactive"}, {"measurement": "outcome", "setting": "[9]", "value": "inactive"}, {"measurement": "outcome", "setting": "[10]", "value": "inactive"}]}
{"compound": "CN1CCCN=C1/C=C/c1cccs1", "values": [{"measurement": "parasite load remaining", "setting": "[17]", "value": "31.2% (inactive) and 87.7% (inactive)"}, {"measurement": "viability", "setting": "[17]", "value": "47.1% and 90.3%"}, {"measurement": "nuclear beta-catenin stimulation", "setting": "[1]; at 10 µM", "value": "1.3% (inactive)"}, {"measurement": "nuclear beta-catenin stimulation", "setting": "[1]; stimulation, at 2 µM", "value": 0, "unit": "%"}, {"measurement": "insulin secretion stimulation", "setting": "[2]", "value": "0.75% (inactive)"}, {"measurement": "viability decrease", "setting": "[3]", "value": "6.6% (inactive)"}, {"measurement": "tube area decrease", "setting": "[4]", "value": "-9.9% (inactive)"}, {"measurement": "GLP1 secretion stimulation", "setting": "[5]", "value": "1.8% (inactive)"}, {"measurement": "inhibition of viability", "setting": "[6]", "value": "13.5% (inactive)"}, {"measurement": "viability decrease (inhibition)", "setting": "[7]", "value": "4.9% (inactive)"}, {"measurement": "viability decrease (inhibition)", "setting": "[8]", "value": "-4.2% (inactive)"}, {"measurement": "outcome", "setting": "[18]", "value": "inactive"}, {"measurement": "outcome", "setting": "[11]", "value": "inactive"}, {"measurement": "outcome", "setting": "[12]", "value": "inactive"}, {"measurement": "fold change", "setting": "[13]; [19]", "value": "0.92 (inactive)"}, {"measurement": "fold change", "setting": "[13]; [20]", "value": 1.06}, {"measurement": "cell count", "setting": "[13]; [21]", "value": 9190}, {"measurement": "cell count", "setting": "[13]; [22]", "value": 9990}, {"measurement": "z-score", "setting": "[14]; [23]", "value": "0.267 (inactive)"}, {"measurement": "z-score", "setting": "[14]; [24]", "value": -0.214}]}
{"compound": "CC1(C)CCC(C)(C)c2cc(NC(=O)c3ccc(C(=O)O)cc3)ccc21", "values": [{"measurement": "nuclear beta-catenin stimulation", "setting": "[1]; at 10 µM", "value": "8% (inactive)"}, {"measurement": "nuclear beta-catenin stimulation", "setting": "[1]; stimulation, at 2 µM", "value": 8.5, "unit": "%"}, {"measurement": "insulin secretion stimulation", "setting": "[2]", "value": "-0.4% (inactive)"}, {"measurement": "viability decrease", "setting": "[3]", "value": "77.6% (active)"}, {"measurement": "tube area decrease", "setting": "[4]", "value": "5.5% (inactive)"}, {"measurement": "GLP1 secretion stimulation", "setting": "[5]", "value": "4% (inactive)"}, {"measurement": "inhibition of viability", "setting": "[6]", "value": "69.7% (active)"}, {"measurement": "viability decrease (inhibition)", "setting": "[7]", "value": "47.9% (inactive)"}, {"measurement": "viability decrease (inhibition)", "setting": "[8]", "value": "43.1% (inactive)"}, {"measurement": "outcome", "setting": "[16]", "value": "inactive"}, {"measurement": "outcome", "setting": "[18]", "value": "inactive"}, {"measurement": "outcome", "setting": "[10]", "value": "inactive"}, {"measurement": "outcome", "setting": "[11]", "value": "inactive"}, {"measurement": "outcome", "setting": "[12]", "value": "inactive"}, {"measurement": "fold change", "setting": "[13]; [19]", "value": "0.901 (inactive)"}, {"measurement": "fold change", "setting": "[13]; [20]", "value": 0.365}, {"measurement": "cell count", "setting": "[13]; [21]", "value": 8210}, {"measurement": "cell count", "setting": "[13]; [22]", "value": 9110}, {"measurement": "z-score", "setting": "[14]; [23]", "value": "0.242 (inactive)"}, {"measurement": "z-score", "setting": "[14]; [24]", "value": -0.199}]}
